# Results filed as inconclusive are left out. Calls of active or inactive are those of the source. Rule for the calls: active = hit-call score of the fitted dose curve at least 0.9, where 1 is the maximum; inconclusive = response in the unintended direction; inactive = score below 0.9.
# How the values were obtained:
# [1] = target: Estrogen receptor (Homo sapiens) (UniProt P03372); experiment: OT_ER_ERaERa_1440: Odyssey Thera (OT) 24-hour HEK293T Protein-Complementation Assay for Estrogen Receptor-alpha/-alpha Homodimer (AID 2283349);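 note: hits raise fluorescence above DMSO for agonists and antagonists alike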
# Sequence of Estrogen receptor (Homo sapiens) (P03372 whole entry, looked up, the tested form may be a part): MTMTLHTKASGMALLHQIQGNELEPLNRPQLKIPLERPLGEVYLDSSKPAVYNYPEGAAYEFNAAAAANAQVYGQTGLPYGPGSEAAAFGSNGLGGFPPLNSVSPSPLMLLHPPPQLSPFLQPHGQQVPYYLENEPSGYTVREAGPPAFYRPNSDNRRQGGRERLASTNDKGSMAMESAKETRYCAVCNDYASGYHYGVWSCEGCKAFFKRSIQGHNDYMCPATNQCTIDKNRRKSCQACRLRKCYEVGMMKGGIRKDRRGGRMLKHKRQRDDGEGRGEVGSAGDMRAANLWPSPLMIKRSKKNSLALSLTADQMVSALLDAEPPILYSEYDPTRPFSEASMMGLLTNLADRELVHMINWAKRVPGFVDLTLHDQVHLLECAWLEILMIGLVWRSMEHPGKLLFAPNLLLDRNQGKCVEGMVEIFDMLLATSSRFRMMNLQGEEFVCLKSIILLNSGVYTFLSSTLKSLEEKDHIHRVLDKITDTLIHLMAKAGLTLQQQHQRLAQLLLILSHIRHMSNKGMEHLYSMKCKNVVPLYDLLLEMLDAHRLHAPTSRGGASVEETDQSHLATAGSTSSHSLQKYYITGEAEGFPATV
# Procedure, shortened: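 HEK293T, stable ERα LBD (aa 310-547) homodimer PCA; 24 h compound exposure; mean fluorescence intensity (nuclear for agonists, nuclear plus cytoplasmic for antagonists) vs vehicle; positive fitting direction, DMSO baseline.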
# [2] = target: Estrogen receptor (Homo sapiens) (UniProt P03372); experiment: OT_ER_ERaERa_0480: Odyssey Thera (OT) 8-hour HEK293T Protein-Complementation Assay for Estrogen Receptor-alpha/-alpha Homodimer (AID 2283351);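 note: rise in fluorescence from reassembled reporter fragments on ERα LBD homodimer in nucleus or whole cell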
# Procedure, shortened: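 Cells were treated for 8 hours, then imaged on a laser scanning plate cytometer. Complementation of reporter fragments fused to the human ERα ligand-binding domain (residues 310-547) in HEK293T gave fluorescence, and gain of signal over vehicle was fitted.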
# [3] = target: bovine Estrogen Receptor (ER), ESR1 (gene 407238) (UniProt P49884); experiment: NVS_NR_bER: NovaScreen (NVS) Nuclear Receptor Binding Assay for bovine Estrogen Receptor (ER) (AID 2283345);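 note: actives lower the bound radioligand count which means they displace the ER ligand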
# Sequence of bovine Estrogen Receptor (ER), ESR1 (gene 407238) (P49884 whole entry, looked up): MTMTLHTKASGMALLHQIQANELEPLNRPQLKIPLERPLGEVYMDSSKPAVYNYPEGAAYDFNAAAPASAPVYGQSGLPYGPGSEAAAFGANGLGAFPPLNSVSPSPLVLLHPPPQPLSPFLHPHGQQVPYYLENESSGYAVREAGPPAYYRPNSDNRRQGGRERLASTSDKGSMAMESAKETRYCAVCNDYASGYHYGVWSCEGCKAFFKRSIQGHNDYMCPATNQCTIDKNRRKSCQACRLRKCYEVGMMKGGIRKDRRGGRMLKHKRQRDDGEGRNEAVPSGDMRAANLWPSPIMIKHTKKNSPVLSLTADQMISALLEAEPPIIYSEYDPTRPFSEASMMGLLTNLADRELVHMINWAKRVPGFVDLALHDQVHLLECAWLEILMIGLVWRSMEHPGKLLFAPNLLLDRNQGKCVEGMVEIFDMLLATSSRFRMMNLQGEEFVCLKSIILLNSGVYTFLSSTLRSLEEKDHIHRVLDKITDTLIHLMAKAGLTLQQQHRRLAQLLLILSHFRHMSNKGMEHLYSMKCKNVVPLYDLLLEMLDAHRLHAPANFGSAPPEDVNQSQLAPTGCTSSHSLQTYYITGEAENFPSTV
# Procedure, shortened: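 Cell-free radioligand binding with receptor from bovine uterine membranes, read by scintillation counting 18 h after dosing. Loss of specific binding was scored against DMSO; primary screen at 25 uM in duplicate, actives then run as concentration series.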
# [4] = target: Estrogen receptor (Homo sapiens) (UniProt P03372); experiment: NVS_NR_hER: NovaScreen (NVS) Nuclear Receptor Binding Assay for human Estrogen Receptor (ER) (AID 2283348)
# Procedure, shortened: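 Cell-free MCF7-derived ER preparation, specific radioligand displaced by test compound, read by scintillation counting 18 h post-dosing. Duplicate single-point 25 uM screen, then concentration-response confirmation; DMSO baseline.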
# [5] = target: Estrogen receptor (Homo sapiens) + Estrogen receptor beta (Homo sapiens) (UniProt P03372+Q92731); experiment: OT_ER_ERaERb_0480: Odyssey Thera (OT) 8-hour HEK293T Protein-Complementation Assay for Estrogen Receptor-alpha/-beta Heterodimer (AID 2283352)
# Sequence of Estrogen receptor (Homo sapiens) + Estrogen receptor beta (Homo sapiens) (P03372 whole entry, looked up): as the sequence (P03372 whole entry, looked up, the tested form may be a part) above
# Sequence of Estrogen receptor (Homo sapiens) + Estrogen receptor beta (Homo sapiens) (Q92731 whole entry, looked up): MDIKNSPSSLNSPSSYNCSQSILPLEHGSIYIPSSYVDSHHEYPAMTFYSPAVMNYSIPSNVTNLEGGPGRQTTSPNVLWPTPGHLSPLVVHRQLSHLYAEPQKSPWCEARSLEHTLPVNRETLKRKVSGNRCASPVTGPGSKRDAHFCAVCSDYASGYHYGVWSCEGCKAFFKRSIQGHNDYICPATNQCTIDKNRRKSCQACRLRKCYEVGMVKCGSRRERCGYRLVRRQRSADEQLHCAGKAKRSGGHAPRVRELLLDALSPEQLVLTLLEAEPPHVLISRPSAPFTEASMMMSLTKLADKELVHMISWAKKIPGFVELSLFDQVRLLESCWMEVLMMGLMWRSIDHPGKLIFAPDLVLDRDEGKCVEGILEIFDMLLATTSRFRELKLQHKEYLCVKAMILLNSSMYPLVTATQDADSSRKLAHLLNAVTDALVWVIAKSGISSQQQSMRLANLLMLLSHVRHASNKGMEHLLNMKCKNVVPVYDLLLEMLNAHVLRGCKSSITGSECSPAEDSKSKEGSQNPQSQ
# Procedure, shortened: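 Compound added to HEK293T cells carrying split-reporter-tagged ER-alpha and ER-beta LBDs, incubated 8 hours, then imaged by laser scanning cytometer. Signal rise in nucleus, or nucleus and cytoplasm, over vehicle was fitted in the positive direction.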
# [6] = target: human Constitutive Androstane Receptor (CAR), NR1I3 (gene 9970) (UniProt Q14994); experiment: NVS_NR_hCAR_Antagonist: NovaScreen (NVS) Nuclear Receptor Binding Assay for human Constitutive Androstane Receptor Antagonism (CAR) (AID 2283344)
# Sequence of human Constitutive Androstane Receptor (CAR), NR1I3 (gene 9970) (Q14994 whole entry, looked up): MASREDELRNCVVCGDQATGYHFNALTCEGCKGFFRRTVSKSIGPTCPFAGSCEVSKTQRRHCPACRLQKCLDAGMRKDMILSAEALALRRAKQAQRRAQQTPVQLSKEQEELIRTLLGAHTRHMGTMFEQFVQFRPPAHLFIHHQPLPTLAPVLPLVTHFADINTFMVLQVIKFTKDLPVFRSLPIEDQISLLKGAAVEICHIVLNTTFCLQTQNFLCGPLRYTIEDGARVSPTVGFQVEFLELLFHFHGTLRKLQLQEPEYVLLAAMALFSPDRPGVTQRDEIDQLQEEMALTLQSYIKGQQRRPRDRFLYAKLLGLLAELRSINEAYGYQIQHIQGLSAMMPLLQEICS
# Procedure, shortened: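 Single 25 uM duplicate primary screen, with concentration-series follow-up on actives. Cell-free binding format run in antagonist mode, TR-FRET signal taken 1 h post-dose; activity is signal loss relative to DMSO.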
# [7] = target: Bile acid receptor (Homo sapiens) (UniProt Q96RI1); experiment: NVS_NR_hFXR_Antagonist: NovaScreen (NVS) Nuclear Receptor Binding Assay for human Farnesoid X Receptor Antagonism (FXR) (AID 2283350)
# Sequence of Bile acid receptor (Homo sapiens) (Q96RI1 whole entry, looked up): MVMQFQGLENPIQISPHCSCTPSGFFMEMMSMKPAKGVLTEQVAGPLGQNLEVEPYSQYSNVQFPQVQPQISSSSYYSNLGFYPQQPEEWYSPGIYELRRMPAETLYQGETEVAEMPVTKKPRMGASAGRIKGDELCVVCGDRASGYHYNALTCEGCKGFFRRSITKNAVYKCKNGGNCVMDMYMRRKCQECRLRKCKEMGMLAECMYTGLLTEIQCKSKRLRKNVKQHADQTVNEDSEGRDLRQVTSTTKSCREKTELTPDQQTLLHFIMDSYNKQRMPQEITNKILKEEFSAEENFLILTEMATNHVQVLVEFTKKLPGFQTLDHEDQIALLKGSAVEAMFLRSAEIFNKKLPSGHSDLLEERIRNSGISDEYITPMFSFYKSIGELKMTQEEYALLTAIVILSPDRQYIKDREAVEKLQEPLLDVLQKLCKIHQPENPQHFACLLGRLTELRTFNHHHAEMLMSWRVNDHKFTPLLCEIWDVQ
# Procedure, shortened: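 Antagonist-format time-resolved FRET binding assay with extracted human receptor protein, read 1 hour after compound addition. Compounds first screened at 25 uM in duplicate, then actives tested in concentration series, with loss of signal relative to DMSO.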
# [8] = target: chimpanzee Androgen Receptor (AR), AR (gene 747460) (UniProt O97775); experiment: NVS_NR_cAR: NovaScreen (NVS) Nuclear Receptor Binding Assay for chimpanzee Androgen Receptor (AR) (AID 2283346);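 note: radioligand displacement from AR measured by scintillation counting in a cell-free assay; a loss of bound radioligand signal versus DMSO counts as binding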
# Sequence of chimpanzee Androgen Receptor (AR), AR (gene 747460) (O97775 whole entry, looked up): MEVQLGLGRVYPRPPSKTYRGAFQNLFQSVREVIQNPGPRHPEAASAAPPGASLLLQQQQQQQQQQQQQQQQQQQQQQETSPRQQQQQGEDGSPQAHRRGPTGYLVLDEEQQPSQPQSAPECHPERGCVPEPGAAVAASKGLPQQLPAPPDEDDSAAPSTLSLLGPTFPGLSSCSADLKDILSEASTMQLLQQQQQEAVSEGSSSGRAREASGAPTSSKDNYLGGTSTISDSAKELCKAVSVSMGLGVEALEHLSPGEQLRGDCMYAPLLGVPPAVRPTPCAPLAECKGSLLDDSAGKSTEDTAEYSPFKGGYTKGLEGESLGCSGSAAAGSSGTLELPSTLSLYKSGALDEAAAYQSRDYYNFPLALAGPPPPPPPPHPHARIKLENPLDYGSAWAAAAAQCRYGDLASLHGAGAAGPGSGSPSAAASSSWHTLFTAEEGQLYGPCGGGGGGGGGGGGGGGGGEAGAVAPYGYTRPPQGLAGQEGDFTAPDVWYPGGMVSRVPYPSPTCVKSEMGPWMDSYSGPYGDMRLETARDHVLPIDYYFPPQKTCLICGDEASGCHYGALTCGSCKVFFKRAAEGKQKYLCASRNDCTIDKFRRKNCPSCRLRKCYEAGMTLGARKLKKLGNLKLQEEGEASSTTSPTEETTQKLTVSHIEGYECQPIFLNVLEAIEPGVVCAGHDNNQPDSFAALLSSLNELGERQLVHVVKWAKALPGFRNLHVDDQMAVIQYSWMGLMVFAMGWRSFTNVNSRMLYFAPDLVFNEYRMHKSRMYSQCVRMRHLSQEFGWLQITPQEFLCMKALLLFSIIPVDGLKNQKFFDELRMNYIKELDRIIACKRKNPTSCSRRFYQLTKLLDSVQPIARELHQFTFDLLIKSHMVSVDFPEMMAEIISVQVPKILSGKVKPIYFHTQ
# Procedure, shortened: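 Cell-free competition binding with insect-cell (Sf9/Sf21) extracted chimpanzee AR; scintillation signal from lysate at 72 h. Screened in duplicate at 25 uM, then concentration-response for actives; fitting relative to DMSO.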
# [9] = target: rat Glycine Receptor, Strychnine-sensitive (GlyRStrySens), Glra1 (gene 25674) (UniProt P07727); experiment: NVS_LGIC_rGlyRStrySens: NovaScreen (NVS) Ligand-Gated Ion Channel Assay for rat Glycine Receptor, Strychnine-sensitive (GlyRStrySens) (AID 2283341)
# Sequence of rat Glycine Receptor, Strychnine-sensitive (GlyRStrySens), Glra1 (gene 25674) (P07727 whole entry, looked up): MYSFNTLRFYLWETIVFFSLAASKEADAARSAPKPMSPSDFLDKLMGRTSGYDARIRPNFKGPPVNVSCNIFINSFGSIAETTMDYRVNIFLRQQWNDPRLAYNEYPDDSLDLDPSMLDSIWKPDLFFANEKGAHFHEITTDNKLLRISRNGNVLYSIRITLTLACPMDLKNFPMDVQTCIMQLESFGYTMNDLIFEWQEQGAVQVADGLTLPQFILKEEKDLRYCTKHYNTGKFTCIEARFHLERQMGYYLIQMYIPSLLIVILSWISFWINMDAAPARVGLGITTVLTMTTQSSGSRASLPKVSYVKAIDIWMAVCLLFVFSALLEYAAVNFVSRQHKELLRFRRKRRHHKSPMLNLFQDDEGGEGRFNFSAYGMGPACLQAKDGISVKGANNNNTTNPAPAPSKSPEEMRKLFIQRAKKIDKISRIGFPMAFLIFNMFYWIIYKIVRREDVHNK
# Procedure, shortened: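 Radioligand displacement on rat spinal cord membranes, 1 hr, filter scintillation read-out. Single-concentration duplicate screen at 25 uM; chemicals meeting threshold (e.g., 30% inhibition) rerun in concentration-response up to 50 uM. Loss of binding fitted versus DMSO.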
smiles,measurement,setting,value
COc1ccc(C)cc1N,outcome,[1],inactive
same,outcome,[2],inactive
Oc1ccc2ccccc2c1N=Nc1ccccc1,outcome,[3],inactive
same,outcome,[1],inactive
same,outcome,[2],inactive
COC(=O)c1ccc(O)cc1,outcome,[3],inactive
same,outcome,[4],inactive
same,outcome,[1],inactive
same,outcome,[2],inactive
same,AC50,[5],50 µM (active)
COc1cc(-c2nc(NC(=O)c3cc4cc(C)cc(C)c4n3CC(=O)O)sc2CCC2CCCCC2)c(OC)cc1Cl,AC50,[6],3.54 µM (active)
same,outcome,[3],inactive
same,outcome,[1],inactive
same,outcome,[7],inactive
same,outcome,[2],inactive
same,outcome,[5],inactive
CCOC(=O)CCC(=O)OCC,outcome,[4],inactive
same,outcome,[1],inactive
same,outcome,[2],inactive
same,outcome,[5],inactive
O=c1c(O)c(-c2ccc(O)c(O)c2)oc2cc(O)cc(O)c12,outcome,[4],inactive
same,outcome,[1],inactive
same,outcome,[2],inactive
same,AC50,[5],13.4 µM (active)
O=C(O)Cc1ccccc1Nc1c(Cl)cccc1Cl,outcome,[3],inactive
same,outcome,[4],inactive
same,outcome,[1],inactive
same,outcome,[5],inactive
C[C@]12C=CC(=O)C=C1CC[C@@H]1[C@@H]2C(=O)C[C@@]2(C)[C@H]1CC[C@]2(O)C(=O)CO,AC50,[8],14.8 µM (active)
same,outcome,[4],inactive
same,outcome,[1],inactive
same,outcome,[2],inactive
CCCCc1ccc2c(n1)[C@@H](c1ccc(OC)cc1C[C@H](C)C(=O)O)[C@H](C(=O)O)[C@H]2c1ccc2c(c1)OCO2,outcome,[6],inactive
same,outcome,[1],inactive
same,outcome,[2],inactive
same,outcome,[5],inactive
COc1ccc2c(c1)c(CC(=O)O)c(C)n2C(=O)c1ccc(Cl)cc1,outcome,[3],inactive
same,outcome,[4],inactive
same,outcome,[1],inactive
CCNc1cccc(C)c1,outcome,[8],inactive
same,outcome,[1],inactive
same,outcome,[2],inactive
CCCc1cc(=O)[nH]c(=S)[nH]1,AC50,[3],25 µM (active)
same,AC50,[4],11.2 µM (active)
same,outcome,[1],inactive
same,outcome,[2],inactive
CCCCCCCCCCCC(=O)OC,outcome,[6],inactive
same,outcome,[1],inactive
same,outcome,[7],inactive
same,outcome,[2],inactive
same,outcome,[5],inactive
CN[C@H]1CC[C@@H](c2ccc(Cl)c(Cl)c2)c2ccc(S(N)(=O)=O)cc21,outcome,[3],inactive
same,outcome,[1],inactive
same,outcome,[2],inactive
CC1=C(/C=C/C(C)=C/C=C/C(C)=C/CO)C(C)(C)CCC1,outcome,[4],inactive
same,outcome,[1],inactive
same,outcome,[2],inactive
same,outcome,[5],inactive
c1cc(-c2ccncc2)ccn1,outcome,[1],inactive
same,outcome,[2],inactive
NCCO,outcome,[1],inactive
same,outcome,[2],inactive
Cc1ccc(C)c(O)c1C,outcome,[9],inactive
same,outcome,[1],inactive
same,outcome,[2],inactive
O=C(OCCCCCOC(=O)c1ccccc1)c1ccccc1,outcome,[6],inactive
same,outcome,[1],inactive
same,outcome,[2],inactive
Cc1cc(NC(=O)C(=O)O)cc(C)c1Oc1ccc(O)c2c1CCC2,outcome,[8],inactive
same,outcome,[1],inactive
same,outcome,[2],inactive
Clc1cc(Cl)c(Cl)cc1Cl,outcome,[1],inactive
same,outcome,[2],inactive
Cc1ccc(Cl)cc1,outcome,[3],inactive
same,outcome,[1],inactive
same,outcome,[7],inactive
same,outcome,[2],inactive
CC(=O)C(C)=CC1C(C)=CCCC1(C)C (stereo not drawn),outcome,[4],inactive
same,outcome,[1],inactive
same,outcome,[2],inactive
Cc1cc(=O)[nH]c(=S)[nH]1,outcome,[1],inactive
same,outcome,[2],inactive
CCCCCCCCCCCCCCCCCC(=O)O,outcome,[3],inactive
same,AC50,[4],17.2 µM (active)
same,outcome,[1],inactive
same,outcome,[2],inactive
CNCc1cc(F)ccc1Oc1ccc(Cl)c(Cl)c1,outcome,[3],inactive
same,AC50,[8],16.6 µM (active)
same,outcome,[1],inactive
same,outcome,[2],inactive
C[Si]1(C)O[Si](C)(C)O[Si](C)(C)O[Si](C)(C)O1,outcome,[4],inactive
same,outcome,[1],inactive
same,outcome,[2],inactive
same,outcome,[5],inactive
O=C(O)CCCCC(=O)O,outcome,[1],inactive
same,outcome,[2],inactive
same,outcome,[5],inactive
CC(=O)OC/C=C(\C)CCC=C(C)C,outcome,[1],inactive
same,outcome,[2],inactive
CN1CCCC1=O,outcome,[1],inactive
same,outcome,[5],inactive
COCCOCCOC,outcome,[1],inactive
same,outcome,[5],inactive
CCCCCCCCCCCCCCCC,outcome,[1],inactive
same,outcome,[2],inactive
CC(=O)Oc1ccccc1C(=O)O,outcome,[1],inactive
same,outcome,[2],inactive
same,outcome,[5],inactive
C1CCC(SSC2CCCCC2)CC1,outcome,[1],inactive
same,outcome,[2],inactive
same,AC50,[5],50 µM (active)
COCCOC[C@H](CC1(C(=O)NC2CCC(C(=O)O)CC2)CCCC1)C(=O)Oc1ccc2c(c1)CCC2 (stereo partly drawn),outcome,[1],inactive
same,outcome,[2],inactive
CCOC(=O)C(C)(C)Oc1ccc(Cl)cc1,outcome,[1],inactive
same,outcome,[2],inactive
same,outcome,[5],inactive
Cc1nc(C)nc(N2C[C@@H](C)N(c3ccnc([C@@H](C)O)n3)[C@@H](C)C2)n1,outcome,[2],inactive
CC1(C)NC(=O)NC1=O,outcome,[1],inactive
same,outcome,[2],inactive
Cc1ccc(C)c(C)c1,outcome,[1],inactive
same,outcome,[2],inactive
same,outcome,[5],inactive
CCCCOC(=O)CCCCCCCCC(=O)OCCCC,outcome,[1],inactive
same,outcome,[2],inactive
same,outcome,[5],inactive
CCCCCC(=O)O,outcome,[1],inactive
same,outcome,[2],inactive
same,outcome,[5],inactive
CNC(=O)[C@H]1O[C@@H](n2cnc3c(NCc4cc(Cl)ccc4OCc4cc(C)no4)ncnc32)[C@H](O)[C@@H]1N,AC50,[1],11.9 µM (active)
same,outcome,[2],inactive
same,outcome,[5],inactive
CCCCCCOCCO,outcome,[1],inactive
same,outcome,[2],inactive
same,outcome,[5],inactive
Cc1cccc(C)c1O,outcome,[1],inactive
same,outcome,[2],inactive
same,outcome,[5],inactive
NCC1(Cc2noc(=O)[nH]2)CCCCC1,outcome,[1],inactive
same,outcome,[2],inactive
same,outcome,[5],inactive
Cc1ccccc1Cl,outcome,[1],inactive
same,outcome,[2],inactive
Cc1ccc2ncccc2c1,outcome,[1],inactive
same,outcome,[2],inactive
Cc1ccc(N(C)C)cc1,outcome,[1],inactive
same,outcome,[2],inactive
OC[C@@H](O)[C@@H](O)[C@H](O)[C@H](O)CO,outcome,[1],inactive
same,outcome,[2],inactive
FC(F)(F)C(F)(F)C(F)(F)C(F)(F)C(F)(F)C(F)(F)CCI,outcome,[1],inactive
same,outcome,[2],inactive
CCCCCCCCCCCCCO,outcome,[1],inactive
same,outcome,[2],inactive
same,outcome,[5],inactive
CC(CO)OC(C)CO (stereo not drawn) (tested in a mixture with another compound),outcome,[1],inactive
same,outcome,[2],inactive
CCCCCCCCCCO,outcome,[1],inactive
same,outcome,[2],inactive
same,outcome,[5],inactive

# — PubChem BioAssay (EPA / NIEHS)
